Screening data deposited in PubChem by The Scripps Research Institute Molecular Screening Center.
SIAE inh – human SIAE inhibition, primary screen. Q9HAT2. SIAE FP-Rh probe binding, fluorescence polarization. inhibition, % at 9.66 µM. 370,000 compounds, 0.69% hits. AID 1053197;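 active means inhibition above a cutoff: mean of compounds within the control limits plus 3 SD of those, cut at about 17% in these data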
Fam108B counter – blocks mouse Fam108B hydrolase in RBBP9 counter-screen | recombinant Fam108B, FP-Rh probe fluorescence polarization | inhibition, % at 9.51 µM | 300,000 compounds, 0.33% hits;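 active means inhibition above the screen mean inhibition plus 3 SD, computed separately per campaign, cut at about 18% in these data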;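 further: inhibitors lower polarization as less probe binds the enzyme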
PAD4 FP inh – PAD4 (human) enzyme inhibition | recombinant PAD4, RCA probe fluorescence polarization | inhibition, % at 6.36 µM | 330,000 compounds, 0.41% hits | AID 485272;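 active means percent inhibition above a cutoff equal to the mean of all tested compounds plus 3 SD, cut at about 15% in these data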
Target sequence (Q9UM07 whole entry, looked up): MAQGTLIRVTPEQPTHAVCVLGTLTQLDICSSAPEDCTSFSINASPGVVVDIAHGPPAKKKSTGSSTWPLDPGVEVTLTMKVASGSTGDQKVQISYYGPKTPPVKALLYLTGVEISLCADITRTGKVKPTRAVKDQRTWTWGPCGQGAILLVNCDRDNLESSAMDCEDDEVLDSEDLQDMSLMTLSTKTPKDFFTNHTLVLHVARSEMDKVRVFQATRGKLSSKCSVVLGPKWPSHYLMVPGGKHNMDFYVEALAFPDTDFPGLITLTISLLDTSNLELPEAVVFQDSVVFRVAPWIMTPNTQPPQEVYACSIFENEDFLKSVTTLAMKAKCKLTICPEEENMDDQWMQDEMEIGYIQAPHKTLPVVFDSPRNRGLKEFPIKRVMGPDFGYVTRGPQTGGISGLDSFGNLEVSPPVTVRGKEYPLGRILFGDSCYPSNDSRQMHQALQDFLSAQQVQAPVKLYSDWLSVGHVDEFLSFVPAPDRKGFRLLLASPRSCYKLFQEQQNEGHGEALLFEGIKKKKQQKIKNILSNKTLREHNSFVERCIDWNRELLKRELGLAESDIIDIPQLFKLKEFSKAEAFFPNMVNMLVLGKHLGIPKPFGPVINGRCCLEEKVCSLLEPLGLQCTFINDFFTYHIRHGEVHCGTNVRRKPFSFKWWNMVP
TCR-CD3 inh – inhibitors of human TCR-CD3 interaction. inhibition, % at 9.4 µM. TAMRA-labeled TCR probe fluorescence, biochemical. 360,000 compounds, 0.37% hits. AID 651800; in the data active means inhibition above about 19%;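 further: recombinant mutant TCR 2C K166C tagged with TAMRA read by polarization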
PRMT1 inh – PRMT1 (human) inhibition, primary screen. recombinant PRMT1, activity-based probe fluorescence polarization. inhibition, % at 2.79 µM. 370,000 compounds, 1.3% hits. AID 652257;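 active means inhibition above about 21% made by adding two undisclosed values, limit read from the data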
PME-1 inh – PME-1 (human) inhibition; recombinant PME-1, FP-Rh probe fluorescence polarization; inhibition, % at 5.9 µM; 320,000 compounds, 0.53% hits;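 active means inhibition above the campaign mean of all compounds plus 3 SD, cut at about 26% in these data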;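 further: competitive labeling of PME-1 active site by serine hydrolase directed probe; inhibitors block probe labeling so polarization falls and inhibition rises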
SIAE confirm – confirmation of human SIAE inhibitors; shares compounds with SIAE inh; AID 1117263; 2,300 compounds, 13% hits; inhibition, % at 9.66 µM; SIAE FP-Rh activity-based probe, fluorescence polarization;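 active means mean inhibition of the replicates above the hit cutoff set in the primary screen, cut at about 17% in these data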;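 further: inhibitors lower polarization as more probe stays unbound to SIAE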
Hits are given with their value; n = inactive; x = not tested or not shown. Sampled rows, rich in hits. Any-hit rate of the full collection: about 2.6%.

SMILES	SIAE inh	Fam108B counter	PAD4 FP inh	TCR-CD3 inh	PRMT1 inh	PME-1 inh	SIAE confirm
COc1cc(NC(=O)C2CCCN(S(=O)(=O)c3ccccc3[N+](=O)[O-])C2)cc(OC)c1 (centres undefined)	n	x	x	x	n	x	x
CC(C)NC(=S)Nc1ccc2cn[nH]c2c1	19.2	n	n	n	n	n	n
Cc1ccc(S(=O)(=O)Nc2ccc3c(c2)n(C)c(=O)n3C)cc1	n	n	n	n	n	n	x
O=C(C1CCCN1S(=O)(=O)c1ccc([N+](=O)[O-])cc1)N1CCN(c2ccccc2)CC1 (centres undefined)	n	x	x	x	n	x	x
Cc1cc(C(=O)COC(=O)c2ccc[nH]c2=O)c(C)n1-c1ccccc1	n	n	n	n	n	n	x
O=C(Nc1ccc(Cl)cc1)Nc1cc(S(=O)(=O)N2CCOCC2)ccc1N1CCCC1	n	n	n	n	n	n	x
Cc1ccc(S(=O)c2snnc2C)cc1 (centres undefined)	n	n	n	n	n	n	x
O=C1CC(NNc2ccccc2)C(=O)N1c1ccccc1 (centres undefined)	n	n	n	n	n	n	x
COc1ccccc1Nc1nnc(SCC(=O)NC2CC2)s1	17.5	x	n	n	n	n	n
COc1ccc(CN2C(=O)N3Cc4ccc(C)cc4C3CS2(=O)=O)cc1 (centres undefined)	n	x	x	x	n	x	x
COc1ccc(CCNC(=O)c2c(N)[nH]c(C(=O)c3ccccc3)c2-c2ccc(N(C)C)cc2)cc1	n	x	x	x	n	x	x
COc1ccc(Cl)cc1S(=O)(=O)N1CCN(C(=O)CSc2nc3ccccc3nc2N2CCCC2)CC1	n	x	x	x	n	x	x
COc1ccc(C2=CCN(C)C(=O)N2c2ccc([N+](=O)[O-])cc2)cc1	n	x	x	x	n	x	x
O=C(O)c1ccc(Nc2cccc(F)c2)c([N+](=O)[O-])c1	20	n	n	n	n	n	n
c1ccc2c(c1)CCN(C1=Nc3cccc4cccc1c34)C2	30.1	x	x	n	n	x	n
O=C1CC(N2CCN(c3ccc(Cl)cc3)CC2)C(=O)N1c1ccc(F)cc1 (centres undefined)	n	n	n	n	n	n	x
Cn1c(Cc2cccs2)nnc1SCC(=O)Nc1ccc2c(c1)OCO2	n	x	x	x	n	x	x
COc1ccccc1C(=O)N1CCN(C(=O)[C@H]2O[C@@H](n3cnc4c(N)ncnc43)[C@H](O)[C@@H]2O)CC1	23	x	x	n	n	x	21
CC(C)Cc1nnc(NC(=O)CCNC(=O)c2ccco2)s1	29.4	n	n	n	n	n	n
COc1ccc(NC(=O)Cc2ccsc2)c(OC)c1	18	n	n	n	n	n	n
O=C(N/N=C\c1cc(Br)ccc1O)c1ccc(S(=O)(=O)N2CCCCC2)cc1	32	n	n	n	n	n	39
COC[C@H]1O[C@]2(c3ccccc3)CO[C@H]1[C@@H](/C=C/c1ccccc1)C2	n	x	x	x	n	x	x
C=CCNC(=O)CN(C(=O)Cc1ccc(Cl)cc1)c1cccc(Br)c1	n	x	x	x	n	x	x
CC(C)C1Cc2[nH][nH]c(=O)c2C(C2CC2)O1 (centres undefined)	n	x	x	n	n	x	x
O=C(CSc1nc2c(c(=O)n1-c1ccccc1)SCC2)NCC1CCCO1 (centres undefined)	31	n	n	n	n	n	n
SMILES	SIAE inh	Fam108B counter	PAD4 FP inh	TCR-CD3 inh	PRMT1 inh	PME-1 inh	SIAE confirm
CCCCCN1CCCCC(NC(=O)C2CCCCC2)C1=O (centres undefined)	n	x	x	x	n	x	x
Cn1ncc(Br)c1N1C(=O)CCC1=O	20	n	n	n	n	n	n
CC(COc1ccc(S(C)(=O)=O)cc1)CN1CCC(C(O)(c2ccccc2)c2ccccc2)CC1 (centres undefined)	n	x	x	x	n	x	x
CCN1C(=O)/C(=C2/C(=O)N3c4c(cc(OC(C)=O)cc42)C(C)=CC3(C)C)SC1=S	17	n	n	n	n	n	n
COc1ccc(S(=O)(=O)Nc2cc3c4c(c2)CCN4C(=O)CC3)cc1	17	n	n	n	n	n	n
N=c1c2c(-c3ccccc3)c(-c3ccccc3)n(CCc3ccccc3)c2ncn1C1CCC(O)CC1 (centres undefined)	n	x	x	x	n	x	x
O=C(Nc1ccc(Br)c2ccccc12)c1ccc2ccccc2c1O	26	39	n	n	n	n	n
O=C(CSc1nnc(CN2CCOCC2)n1-c1ccc(Cl)cc1)Nc1cc(Cl)ccc1O	26.6	n	n	n	n	n	n
CCOc1cc(/C=N/Nc2nc(-c3cccc(S(=O)(=O)N4CCCC4)c3)cs2)ccc1O	21	n	n	n	n	n	n
CC(C)CNC(=O)C1CSCCS(=O)(=O)N1Cc1ccccc1 (centres undefined)	n	x	x	x	n	x	x
Cc1cc(C)c2cc3c(N)c(C(=O)N4CCc5ccccc5C4)sc3nc2c1	n	n	n	n	n	n	x
CCC(CC)C(=O)NCCc1ccc(OC)cc1	17	n	n	n	n	n	n
Cc1ccccc1C(=O)Nc1nnc(-c2cccnc2)o1	17.9	n	n	n	n	n	n
Cc1ccc(CNC(=O)[C@H]2O[C@@H](n3ccc(N)nc3=O)[C@H](O)[C@@H]2O)o1	25	x	x	n	n	x	19
Cc1ccc(-c2nnc(Nc3ccc(C(=O)N(C)C)cc3)c3ccccc23)cc1S(=O)(=O)NCC1CCCO1 (centres undefined)	21	n	n	n	n	n	n
CCCN1CCS(=O)(=O)N(Cc2cn(Cc3ccc(C)cc3)nn2)C(C(=O)OC)C1 (centres undefined)	n	x	x	x	n	x	x
O=Cc1cc2ccccc2nc1SCc1ccc(Cl)cc1	27.2	n	n	n	n	n	n
COC(=O)c1ccccc1N(C)S(=O)(=O)c1cc2c3c(c1)CCC(=O)N3CCC2	32	n	n	n	n	n	n
Cn1ncc(Br)c1C(=O)O	n	n	n	n	n	n	x
Cc1ccc(OCC(=O)OCc2nc3scc(-c4ccccc4)c3c(=O)[nH]2)cc1C	18	n	n	n	n	n	n
Cc1ccc(C(=O)N2CCCCC2)cc1NC1=C(Cl)C(=O)N(Cc2ccccc2)C1=O	n	x	n	n	n	n	x
O=C1C[C@@H](c2ccccc2)N=C2N(CC3CC3)C/C(=C/c3ccccc3)N12	n	x	x	x	n	x	x
COC(=O)Nc1ccc(OCc2ccccc2)cc1	n	n	n	n	n	n	x
C/C(=N\NC(=S)Nc1cccc(C)c1)c1cc2ccccc2o1	19	n	n	n	n	n	n
O=C(CSc1nnc(-c2cccs2)n1Cc1ccco1)Nc1ccc(Oc2ccccc2)cc1	n	x	x	x	n	x	x
COc1ccc(-c2nc3cccc(C)n3c2NCc2ccco2)cc1OC	25	n	n	n	n	n	n
CC(Oc1ccc(Cl)cc1)C(=O)Nc1ccc(S(=O)(=O)Nc2nccs2)cc1 (centres undefined)	n	n	n	n	n	n	x
CCCCNC(=O)C1C(c2ccc(OC)cc2)=Nc2ccccc2N1C(=O)Cc1cc(OC)cc(OC)c1 (centres undefined)	n	x	x	n	n	x	x
COCCCNC(=O)c1cc(Sc2ccc(F)cc2)nc2ccccc12	18	n	n	n	n	n	n
CC(C)CC(=O)NC(=S)NNC(=O)c1ccc([N+](=O)[O-])cc1	31	n	n	n	n	n	n
